Data published in PubChem BioAssay AID1159580 (chemical genetic matrix, 2015).
Among all 5,500 compounds or so, about 2,000 (36%) were called active. Not shown: some 18% with an inconclusive outcome. No stated cut-off is given here; in the data, active means normalized growth mostly below about 0.91 (no sharp cut-off); inconclusive means no clear call, values can overlap the other calls; inactive means mostly above about 0.92. The list shows a part of the results.

Experiment: chemical genetic growth profiling, strain panel (AID 1159580);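 further: tested at 20 µM; growth read once vehicle control cultures reached saturation at 30 °C; 1 = growth at the plate median or of vehicle wells; lower values mean less growth of the strain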
Conditions: S. cerevisiae deletion strains, growth OD

Measured: normalized growth

C1CCN2CC3CC(CN4CCCCC34)C2C1 (centres undefined)
inactive: locus YAL013W, strain DEP1, hits give low values 1.01 | locus YAL021C, strain ccr4, hits give low values 1 | locus YAL026C, strain drs2, hits give low values 1.03 | locus YAL030W, strain snc1, hits give low values 1.01 | locus YBL061C, strain skt5, hits give low values 1.02 | locus YBR009C, strain hhf1, hits give low values 1.02 | locus YBR021W, strain FUR4, hits give low values 1 | locus YBR023C, strain chs3, hits give low values 1.02 | locus YBR171W, strain sec66, hits give low values 1.03 | locus YBR229C, strain ROT2, hits give low values 1.01 | locus YBR231C, strain swc5, hits give low values 1.01 | locus YBR279W, strain paf1, hits give low values 1.02 | locus YCL011C, strain gbp2, hits give low values 1.02 | locus YCL016C, strain dcc1, hits give low values 1.02 | locus YCL029C, strain bik1, hits give low values 1.01 | locus YCL061C, strain MRC1, hits give low values 1.02 | locus YCL069W, strain vba3, hits give low values 1.03 | locus YCR088W, strain abp1, hits give low values 1.03 | locus YDL005C, strain med2, hits give low values 1.03 | locus YDL035C, strain GPR1, hits give low values 1.01 | locus YDL040C, strain nat1, hits give low values 1.01 | locus YDL074C, strain BRE1, hits give low values 1.01 | locus YDL101C, strain DUN1, hits give low values 0.997 | locus YDL134C, strain PPH21, hits give low values 1 | locus YDL185W, strain tfp1, hits give low values 1.01 | locus YDL192W, strain arf1, hits give low values 1.01 | locus YDR001C, strain nth1, hits give low values 1.02 | locus YDR069C, strain doa4, hits give low values 1.03 | locus YDR101C, strain arx1, hits give low values 1.01 | locus YDR137W, strain rgp1, hits give low values 1.02 | locus YDR150W, strain NUM1, hits give low values 1.01 | locus YDR159W, strain sac3, hits give low values 1.03 | locus YDR162C, strain NBP2, hits give low values 0.993 | locus YDR195W, strain ref2 0.99 | locus YDR297W, strain sur2, hits give low values 1.01 | locus YDR334W, strain swr1, hits give low values 1.03 | locus YDR335W, strain msn5, hits give low values 1.04 | locus YDR388W, hits give low values 1 | locus YDR392W, strain spt3, hits give low values 0.929 | locus YDR502C, strain sam2, hits give low values 0.974 | locus YEL003W, strain gim4, hits give low values 1.03 | locus YEL037C, strain rad23, hits give low values 1.02 | locus YEL061C, strain CIN8 (second series), hits give low values 1.03 | locus YEL061C, strain CIN8, hits give low values 1.01 | locus YER015W, strain faa2, hits give low values 1.01 | locus YER016W, strain bim1, hits give low values 1.03 | locus YER110C, hits give low values 1.02 | locus YER111C, strain swi4, hits give low values 1.02 | locus YER155C, strain BEM2 (second series), hits give low values 1.05 | locus YER155C, strain BEM2, hits give low values 1.01 | locus YER167W, strain BCK2, hits give low values 1.01 | locus YFR010W, strain ubp6, hits give low values 1.02 | locus YGL078C, strain dbp3, hits give low values 0.983 | locus YGL167C, strain pmr1, hits give low values 1.02 | locus YGL173C, strain kem1, hits give low values 1.03 | locus YGL227W, strain vid30, hits give low values 1.02 | locus YGL240W, strain doc1, hits give low values 1.03 | locus YGL248W, strain PDE1, hits give low values 0.998 | locus YGL253W, strain hxk2, hits give low values 1.02 | locus YGR078C, strain PAC10, hits give low values 1 | locus YGR229C, strain SMI1, hits give low values 1.01 | locus YHR013C, strain ard1, hits give low values 1.01 | locus YHR027C, strain rpn1, hits give low values 1.01 | locus YHR030C, strain SLT2, hits give low values 1.01 | locus YHR079C, strain IRE1 (second series), hits give low values 0.999 | locus YHR094C, strain hxt1, hits give low values 1.01 | locus YHR129C, strain ARP1, hits give low values 1 | locus YHR142W, strain chs7, hits give low values 1 | locus YHR200W, strain rpn10, hits give low values 1 | locus YIL066C, strain RNR3, hits give low values 1.02 | locus YIL073C, strain SPO22, hits give low values 1.07 | locus YIL125W, strain kgd1, hits give low values 1 | locus YIR030C, strain dcg1, hits give low values 1.01 | locus YJL092W, strain hpr5, hits give low values 1.03 | locus YJL095W, strain BCK1 (second series), hits give low values 1.02 | locus YJL095W, strain BCK1, hits give low values 0.995 | locus YJL115W, strain asf1, hits give low values 1.03 | locus YJL129C, strain trk1, hits give low values 1.02 | locus YJL134W, strain LCB3, hits give low values 1.01 | locus YJL154C, strain vps35, hits give low values 1.02 | locus YJL164C, strain tpk1, hits give low values 1.01 | locus YJL166W, strain qcr8, hits give low values 1.02 | locus YJL168C, strain set2, hits give low values 1.01 | locus YJL187C, strain SWE1 (second series), hits give low values 1.01 | locus YJL187C, strain SWE1, hits give low values 1.02
active: locus YDR318W, strain mcm21, hits give low values 0.654 | locus YGL086W, strain mad1, hits give low values 0.901 | locus YGR135W, strain pre9, hits give low values 0.838 | locus YGR252W, strain gcn5, hits give low values 0.732
